A selection: hits, their analogues and other compounds. The true share with any hit is near 10%.
HPGD block = blocks human HPGD enzyme activity; P15428; purified HPGD, NADH fluorescence kinetic, PGE2 substrate; Potency, µM, most hits filed as inhibitors; hit rate 4.3% among 150,000
Target sequence (P15428 whole entry, looked up): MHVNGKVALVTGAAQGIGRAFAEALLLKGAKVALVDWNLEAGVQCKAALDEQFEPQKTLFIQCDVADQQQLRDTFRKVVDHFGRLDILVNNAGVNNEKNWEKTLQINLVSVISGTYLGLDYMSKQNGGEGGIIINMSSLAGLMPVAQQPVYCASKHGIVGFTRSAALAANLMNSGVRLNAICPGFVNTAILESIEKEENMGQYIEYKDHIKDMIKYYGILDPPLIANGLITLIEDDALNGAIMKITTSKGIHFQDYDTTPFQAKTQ
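NADH formation kinetics: reaction with 30 uM PGE2 and 1 mM NAD+ (final), 20 nM enzyme, Tris-HCl pH 8 with Tween 20, after 15 min compound preincubation at room temperature. Fluorescence change, last versus first of five reads.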
PNC assembly inh = blocks assembly of the perinucleolar compartment. activity change (PNC), negative = inhibition, % at 10 µM. PC3M PTB-GFP, PNC prevalence imaging, 16 h; active compounds read low. hit rate 3.1% among 140,000;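 active means readout at or below -70, meaning at least 70% loss of cells showing the perinucleolar compartment, a nuclear body marking cancer cells; inconclusive means readout between -30 and a set limit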
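Compounds are pinned in duplicate onto adhered PC3M cells stably expressing GFP-tagged PTB and incubated 16 h at 37 C. Cells are then fixed, nuclei stained with Hoechst, and PNC-positive cells counted.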
ALDH1A1 inh = inhibitors of human aldehyde dehydrogenase 1A1. Purified ALDH1A1, NADH fluorescence, propionaldehyde substrate. Potency, µM (titrated, usually from 75.3 µM), most hits filed as inhibitors. hit rate 7.3% among 220,000. P00352
LMNA splice mod = LMNA splicing modulation; Potency, µM (top dose mostly 46.1 µM), usual class: inhibitors; HeLa LMNA splicing GFP/RFP minigene ratio, 48 h; hit rate 0.01% among 200,000; active means well fitted inhibition curve with a large enough effect in the signal ratio, with a control signal flat, not every such curve was filed as active; inconclusive means small, poorly fitted or top-dose-only effect, or effect the other way, or a change in a side signal; the % refers to the signal ratio
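S3 HeLa stable clones carrying a lamin A-EGFP splicing minigene plus DsRed2 were seeded at 600 cells/well in Opti-MEM with 2% FBS, pin-dosed and incubated 48 h at 37°C. Acumen cytometry (488 nm) gave the GFP/RFP total-intensity ratio.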
KinaseGlo FLuc = counter-screen: inhibitors of Kinase-Glo firefly luciferase; Potency, µM (top dose mostly 38.3 µM), actives largely listed as inhibitors; Kinase-Glo luciferase, ATP luminescence, 8 min; Q27757; hit rate 0.28% among 200,000; AID 1379; active means well fitted inhibition curve with a large enough effect; inconclusive means small, poorly fitted or top-dose-only effect; further: nearly all actives have a fitted effect of over 60% in size
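Recombinant Kinase-Glo luciferase, 10 uM ATP (linear range), luciferin; imidazole pH 7.2 / KCl / MgCl2 / Tween / BSA buffer; 8 min RT; luminescence.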
IMPase cell inh = membrane-permeable compound that blocks inositol monophosphatase | inhibition (IP1 accumulation), % at 46.1 µM | CHO-M1 cells, IP1 accumulation, HTRF TR-FRET ratio | 120,000 tested, under 10 active | AID 901; active means well fitted curve in the direction sought with a large enough effect in the signal ratio, not every such curve was filed as active; inconclusive means small, poorly fitted or top-dose-only effect, or a change in a side signal; inactive means no such curve, though single readings can be large or run the other way; the % refers to the signal ratio;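 further: cells stimulated with carbachol in lithium chloride buffer; higher means more IMPase inhibition seen as more IP1 and lower FRET ratio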
Target sequence (P97697 whole entry, looked up): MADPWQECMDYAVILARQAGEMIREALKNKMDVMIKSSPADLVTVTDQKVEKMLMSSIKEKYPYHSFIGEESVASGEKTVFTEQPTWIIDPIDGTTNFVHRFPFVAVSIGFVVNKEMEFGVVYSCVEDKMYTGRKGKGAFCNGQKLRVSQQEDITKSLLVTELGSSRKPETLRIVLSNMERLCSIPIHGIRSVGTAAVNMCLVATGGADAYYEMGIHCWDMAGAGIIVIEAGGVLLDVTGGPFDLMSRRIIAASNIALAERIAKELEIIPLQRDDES
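Cellular IMPase inhibition is scored as a rise in cytosolic IP1, detected by competitive TR-FRET between d2-labelled IP1 and a europium anti-IP1 antibody. M1-expressing CHO cells were stimulated with carbachol for 30 min at 37C, with lithium (50 mM LiCl) present in the buffer.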
Each line names hits and unclear results; the compound was inactive in the other large screens. Unless noted, the call rests on the fitted dose curve; in most records, active means well fitted inhibition curve with a large enough effect (not every such curve was filed as active); inconclusive means small, poorly fitted or top-dose-only effect, or another doubt; inactive means no such curve, though single readings can be large or run the other way.

COc1ccc(/C=N/NC(=O)C(C)Sc2ccccn2)cc1[N+](=O)[O-] (stereo not given)	none (no result: HPGD block, PNC assembly inh, IMPase cell inh)
C/C(=N\NS(=O)(=O)c1ccc(C)cc1)c1ccc(C)s1	ALDH1A1 inh 18µM
O=C(NCCO)C1COc2ccccc2O1 (stereo not given)	none (no result: HPGD block, PNC assembly inh, IMPase cell inh)
O=C(c1ccccc1)c1ccc(N2CCOCC2)c(F)c1	HPGD block 25µM, PNC assembly inh inconclusive
CC(C)Oc1ccc(C(CC(=O)NCc2ccco2)c2ccccc2)cc1 (stereo not given)	HPGD block 11.2µM, ALDH1A1 inh inconclusive
COc1ccc(S(=O)(=O)n2nc(C)c(S(=O)(=O)N3CCCCCC3)c2C)cc1OC	none (no result: HPGD block, PNC assembly inh, ALDH1A1 inh, KinaseGlo FLuc, IMPase cell inh)
NS(=O)(=O)c1ccc(NC(=O)CN2C(=O)COc3ccc(Cl)cc32)cc1	none (no result: HPGD block, PNC assembly inh, ALDH1A1 inh, LMNA splice mod, KinaseGlo FLuc)
COc1cc(C2C(C(=O)OC(C)C)=C(C)N=C3SCCC(=O)N32)ccc1OCc1ccccc1 (stereo not given)	none (no result: HPGD block, PNC assembly inh, ALDH1A1 inh, LMNA splice mod, KinaseGlo FLuc)
COCCn1nnnc1C(c1cc2cc(C)ccc2[nH]c1=O)N1CCCCCC1 (stereo not given)	ALDH1A1 inh 25.1µM
CC(C)c1ccc(OCC(=O)NCC(c2ccc(Cl)cc2)N2CCOCC2)cc1 (stereo not given)	none (no result: HPGD block, PNC assembly inh, ALDH1A1 inh, KinaseGlo FLuc, IMPase cell inh)
COc1ccc(NC(=O)/C=C/c2cccc(F)c2)cn1	PNC assembly inh inconclusive, LMNA splice mod inconclusive (no result: IMPase cell inh)
COc1ccc(/C=C2\SC(=O)NC2=S)cc1OC	HPGD block 16µM, ALDH1A1 inh 18µM, LMNA splice mod inconclusive (no result: IMPase cell inh)
Cc1ccc(S(C)(=O)=O)cc1S(=O)(=O)Nc1cccc(Cl)c1	PNC assembly inh -112.4 (no result: IMPase cell inh)
O=C1C2=C(Nc3ccccc3SC2c2ccco2)c2ccccc21 (stereo not given)	ALDH1A1 inh 6.3µM
CC12C=C(/C=C/c3ccc(F)cc3)C(C)(C1)C(c1ccc(F)cc1)CC2=O (stereo not given)	none (no result: HPGD block, PNC assembly inh, LMNA splice mod, KinaseGlo FLuc, IMPase cell inh)
O=[N+]([O-])c1ccc(Oc2ccc(/C=N/O)cc2)nc1	none (no result: HPGD block, PNC assembly inh, LMNA splice mod, IMPase cell inh)
CC1CCN(C(=O)c2ccc3c(Cl)c4c(nc3c2)CCCC4)CC1	ALDH1A1 inh 4.47µM (no result: HPGD block, PNC assembly inh, LMNA splice mod, IMPase cell inh)
Cc1ccc2[nH]c3c(=O)n(CC(=O)N(CCN(C)C)Cc4ccccc4)ncc3c2c1	none (no result: HPGD block, PNC assembly inh, ALDH1A1 inh, KinaseGlo FLuc, IMPase cell inh)
COc1ccc(N2C(=O)C3CCCN3C2c2ccccc2OC)cc1 (stereo not given)	PNC assembly inh inconclusive, ALDH1A1 inh inconclusive
CCc1ccc(N(CC)C(=O)c2ccc3c(Cl)c4c(nc3c2)CCC4)cc1	HPGD block inconclusive, ALDH1A1 inh inconclusive, LMNA splice mod inconclusive (no result: IMPase cell inh)
O=C(c1ccc(COc2ccc(F)cc2)o1)n1cccn1	none
CCOC(=O)C1=C(C)NC(=S)N(C=O)C1c1ccccc1 (stereo not given)	ALDH1A1 inh 2µM (no result: HPGD block, PNC assembly inh, IMPase cell inh)
CC(C)(C)C(=O)NC(=S)Nc1ccc(F)cc1	ALDH1A1 inh 22.4µM, LMNA splice mod inconclusive (no result: IMPase cell inh)
CCN1C(=O)[C@H]2[C@@H]3[C@H](O)C=CC(=O)[C@H]3CC[C@H]2C1=O	ALDH1A1 inh 3.2µM (no result: HPGD block, PNC assembly inh, LMNA splice mod, KinaseGlo FLuc, IMPase cell inh)
NCCC[C@@H](CC(=O)N[C@@H]1CCCC[C@H]1C(=O)N[C@H](CC(=O)N[C@@H](CCC(=O)O)CC(=O)O)Cc1c[nH]c2ccccc12)NC(=O)C[C@H](Cc1c[nH]c2ccccc12)NC(=O)[C@@H]1CCCC[C@H]1N	ALDH1A1 inh inconclusive (no result: PNC assembly inh, LMNA splice mod, IMPase cell inh)
Cc1c(C(=O)NCCc2ccc(Cl)cc2)sc2nc3n(c(=O)c12)CCCC3	none (no result: HPGD block, PNC assembly inh, ALDH1A1 inh, KinaseGlo FLuc, IMPase cell inh)
O=C(CCSCc1cccc(Cl)c1)NC1CCCC1	HPGD block 14µM
O=C1c2oc3ccccc3c(=O)c2C(c2cccc(F)c2)N1CCCO (stereo not given)	ALDH1A1 inh 14.1µM
Cc1nnc(N2C(=O)c3cccc4cccc(c34)C2=O)s1	HPGD block inconclusive, PNC assembly inh -111, ALDH1A1 inh inconclusive
CCCCOc1ccc(C(=O)Nc2ccc3c(c2)N(C(C)=O)CCC3)cc1	none (no result: HPGD block, PNC assembly inh, ALDH1A1 inh, KinaseGlo FLuc, IMPase cell inh)
Cc1nc(N/N=C/c2ccccn2)sc1C	PNC assembly inh inconclusive, LMNA splice mod inconclusive, KinaseGlo FLuc 8.9µM (no result: IMPase cell inh)
Cn1cc(-c2cc3n(n2)CCC(=O)N3CC(=O)NCc2ccccc2)c2ccccc21	none (no result: HPGD block, PNC assembly inh, ALDH1A1 inh, KinaseGlo FLuc, IMPase cell inh)
CCC(=O)Nc1ccc(S(=O)(=O)Nc2ccc(Cl)nn2)cc1	PNC assembly inh -80 (no result: IMPase cell inh)
Cc1c(Br)cc(C(=O)NCc2ccco2)c(C)c1C	HPGD block 25.1µM, PNC assembly inh inconclusive, ALDH1A1 inh inconclusive
CCOc1ccc(N2CC(NC(=O)Cc3ccccc3)CC2=O)cc1 (stereo not given)	none (no result: HPGD block, PNC assembly inh, ALDH1A1 inh, KinaseGlo FLuc, IMPase cell inh)
COc1ccc(N=C2O/C(=C/c3sc(=S)n(CC4CCCO4)c3O)N=C2C#N)cc1 (stereo not given)	ALDH1A1 inh 1.1µM (no result: HPGD block, PNC assembly inh, LMNA splice mod, KinaseGlo FLuc, IMPase cell inh)
